Compound activity (PubChem BioAssay)
An excerpt weighted towards active compounds, which were near 11% of everything screened.
L3MBTL1 block = qHTS Assay for the Inhibitors of L3MBTL1 | AlphaScreen L3MBTL1–H3K9me1 peptide binding | 230,000 tested, 0.66% active | Potency, µM (doses to about 57.1 µM), without a hit: at the top dose activity, negative = inhibition, actives largely listed as inhibitors | Lethal(3)malignant brain tumor-like protein 1 (Homo sapiens), Q9Y468; note: potency is the fitted concentration of half-maximal effect; % is set by controls: 0 for no effect and ±100 for the full control effect; nearly all actives have a fitted effect of over 60% in size
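Displacement of a biotinylated histone H3(1-15) peptide monomethylated at Lys9 (75 nM) from L3MBTL1 (50 nM) was measured by AlphaScreen after a 30 min room-temperature compound incubation; cefsulodin titration served as intraplate control.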
G9a block = qHTS Assay for Inhibitors of Histone Lysine Methyltransferase G9a; Histone-lysine N-methyltransferase EHMT2 (Homo sapiens), Q96KQ7; Potency, µM (top dose mostly 102 µM), for the others: at the highest dose activity, negative = inhibition, hits mostly inhibitors; AID 504332, 2011; 350,000 tested, 8.8% active; G9a H3K9 monomethylation, AlphaScreen, 2 h; note: potency is the fitted concentration of half-maximal effect; % is set by controls: 0 for no effect and ±100 for the full control effect; nearly all actives have a fitted effect of over 75% in size
Target sequence (Q96KQ7 913-1193 limits assumed): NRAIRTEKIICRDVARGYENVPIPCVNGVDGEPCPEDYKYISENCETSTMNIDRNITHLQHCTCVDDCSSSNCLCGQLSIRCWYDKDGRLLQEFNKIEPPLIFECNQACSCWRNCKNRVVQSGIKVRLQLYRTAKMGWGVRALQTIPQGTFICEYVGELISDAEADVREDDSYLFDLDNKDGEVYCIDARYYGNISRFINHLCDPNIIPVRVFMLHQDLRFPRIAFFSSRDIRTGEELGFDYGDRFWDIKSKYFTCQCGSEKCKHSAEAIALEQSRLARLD
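Step 1: enzyme (final 20 nM) with compound, 15 min RT. Step 2: substrate peptide 500 nM and SAM 20 uM, 2 h RT. Step 3: anti-H3K9me1 antibody and AlphaScreen beads, 10 min, then plate read.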
PI5P4Ka inh = qHTS for Inhibitors of phosphatidylinositol 5-phosphate 4-kinase (PI5P4K); Phosphatidylinositol 5-phosphate 4-kinase type-2 alpha (Homo sapiens), P48426; PI5P4Kalpha enzyme, ADP-Glo luminescence, 60 min; active compounds read low; max response, %; 330,000 tested, 1.2% active; AID 652105, 2013; active = max response of -50% or lower; inconclusive = between -30% and -50%; inactive = -30% or higher; note: value at the top dose of about 77 µM; % is set by controls: 0 for no effect and ±100 for the full control effect
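Controls without substrate or without enzyme flank wells where PI5P4Kalpha converts substrate using 5 microM ATP (final). Incubation lasts 60 minutes at room temperature; ADP formed is read by ADP-Glo luminescence.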
JMJD2A Tudor = qHTS Assay for Inhibitors of JMJD2A-Tudor Domain; Potency, µM (titrated, usually from 114 µM), inactives show top-dose activity change, negative = inhibition, usual class: inhibitors; AlphaScreen JMJD2A-Tudor / H3K4me3 peptide binding; 390,000 tested, 4.4% active; Lysine-specific demethylase 4A (Homo sapiens), O75164; note: potency is the fitted concentration of half-maximal effect; % is set by controls: 0 for no effect and ±100 for the full control effect; nearly all actives have a fitted effect of over 50% in size
HP1b binding inh = HTS for Inhibitors of HP1-beta Chromodomain Interactions with Methylated Histone Tails; Potency, µM (doses to about 114 µM), for inactives: top-dose activity change, negative = inhibition, usual class: inhibitors; AlphaScreen HP1-beta / biotin-H3K9me3 peptide binding; 390,000 tested, 0.56% active; note: potency is the fitted concentration of half-maximal effect; nearly all actives have a fitted effect of over 70% in size
Target sequence (P83916 whole entry, looked up): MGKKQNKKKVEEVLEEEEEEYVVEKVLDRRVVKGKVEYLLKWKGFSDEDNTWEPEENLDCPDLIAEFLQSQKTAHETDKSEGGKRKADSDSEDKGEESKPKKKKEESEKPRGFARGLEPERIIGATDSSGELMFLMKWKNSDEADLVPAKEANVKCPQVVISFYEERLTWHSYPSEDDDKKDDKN
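HP1-beta protein (50 nM final) preincubated 30 min at room temperature with biotinylated H3(1-18)K9me3 peptide (50 nM) in PBS pH 7.4, 0.01% Tween-20, then compound added for 30 min. AlphaScreen streptavidin donor/nickel chelate acceptor beads (10 ug/mL final), 30 min dark, luminescence read.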
BAZ2B block = qHTS Assay for Inhibitors of BAZ2B; Bromodomain adjacent to zinc finger domain protein 2B (Homo sapiens), Q9UIF8; AlphaScreen BAZ2B-H3K14Ac peptide displacement; Potency, µM (highest dose often 114 µM), for the others: at the top dose activity change, negative = inhibition, usual class: inhibitors; 360,000 tested, 4.4% active; AID 504333, 2011; note: potency is the fitted concentration of half-maximal effect; % is set by controls: 0 for no effect and ±100 for the full control effect; nearly all actives have a fitted effect of over 60% in size
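AlphaScreen displacement: compounds (up to 110uM) incubated 30 min at room temperature with a preformed 50 nM BAZ2B/50 nM biotinylated H3K14Ac peptide complex in PBS pH 7.4 with Tween-20. Donor and acceptor beads at 10 ug/mL final added, 20 min light-protected before reading.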
The depositor's hits bear a star; u = inconclusive; x = no result given; [ ] = another dose, or the depositor's remark. Unless noted, calls come from the whole dose curve; as a rule, active = well fitted inhibition curve with a large enough effect; inconclusive = small, poorly fitted or top-dose-only effect; inactive = no such curve, though single readings can be large or run the other way.

SMILES | L3MBTL1 block | G9a block | PI5P4Ka inh | JMJD2A Tudor | HP1b binding inh | BAZ2B block
N#Cc1nc(Nc2cccc3ccccc23)nc(NC2CCCC2)n1 | x | x | x | -27% | x | x
CCCCn1c(N)c(N(CC(C)C)C(=O)c2ccco2)c(=O)[nH]c1=O | u | 50µM* | -3 | 4% | 27% | 9%
O=c1c2ccccc2nc(-c2ccco2)n1Cc1ccccc1 | x | u | x | -8% | 24% | u
CCN(CC)CCN(C(=O)C1=COCCO1)c1nc2ccc(C)cc2s1 | x | -19% | -2 | -10% | 20% | -22%
CC1Cc2cc(S(=O)(=O)NCc3ccccc3)ccc2N1C(=O)C1CC1 (centres undefined) | x | 12%[59 µM] | 1 | -5% | 28% | 0%
O=C1C(=O)C(c2ccc(O)cc2O)Oc2cc(O)cc(O)c21 (centres undefined) | x | x | x | 14µM* | u | x
O=C(CCCC(=O)N(CC(=O)NC1CCCCC1)c1cccc(F)c1)Nc1ccccn1 | x | -10% | 3 | 2% | 23% | -2%
N#Cc1ccccc1NC(=O)COC(=O)c1cccs1 | 3% | x | -2 | 3% | 31% | x
Cc1coc2c(C)c3oc(=O)c(CCC(=O)NCCc4ccccc4)c(C)c3cc12 | x | 5%[59 µM] | x | -31% | 34% | -9%
O=C(NCc1n[nH]c(=S)n1-c1ccc(Br)cc1)c1ccc(S(=O)(=O)N2CCCC2)cc1 | 0% | 2.5µM* | 4 | -32% | 23% | -35%
C=CCn1c(SCC#N)nc2ccc(Cl)cc2c1=O | x | x | x | 7%[57.1 µM] | 21%[57 µM] | x
Cc1oc2c(c(C)cc3oc(=O)c(CC(=O)NCCc4ccccc4F)c(C)c32)c1C | x | 3%[59 µM] | x | -9% | 35% | -1%
O=C(N/N=C/c1c[nH]c2ccccc12)c1ccccc1 | x | 24% | -20 | 3% | 36% | -15%
Cc1cc(NC(=O)CSc2ncnc3sc4c(c23)CCC(C)C4)no1 (centres undefined) | x | 8%[12.7 µM] | x | x | x | -3%
Cc1ccc(NC(=O)CN2CCCCCC2)cc1Br | -19% | 22µM* | 7 | 3.2µM* | u | u
C(=C\c1ccccc1)/CSc1nnc(-c2cnccn2)n1Cc1ccco1 | -8% | 10µM* | -22 | u | 6% | -34%
O=C(c1ccc2c(c1)OCCO2)N1CCCCC1 | 3% | -2%[59 µM] | 2 | -5% | 19% | 1%
O=C(CSc1nc2[nH]c(=O)cc(O)c2s1)Nc1cccc(Br)c1 | -13% | -5%[12.7 µM] | u | -27% | 24% | -5%
O=C(Nc1cc(Cl)ccc1Cl)c1cc([N+](=O)[O-])cc(Br)c1O | x | x | x | 56µM* | -23% | x
Cc1c(C(=O)OCc2ccccc2)[nH]c2c1C(=O)CC(c1ccc(N(C)C)cc1)C2 (centres undefined) | x | 2%[59 µM] | x | -10% | 27% | 1%
Cc1ccc(NC(=O)C2C3C=CC(O3)C2C(=O)O)c(C)c1 (centres undefined) | 3% | 40µM* | 0 | -10% | 35% | -2%
COC(=O)c1cc(S(=O)(=O)N2CCOCC2)ccc1Sc1ccccc1N | -1% | 20µM* | x | -22% | 2% | -7%
CCCCn1c(CNC(=O)c2ccc(OC)cc2)nnc1SCC(=O)Nc1ccccc1 | x | 2%[59 µM] | x | -18% | 24% | -9%
Nc1ccc(SC(F)(F)F)cc1 | 5% | 50µM* | -15 | 1% | 29% | 5%
O=C(O)c1cccc(Cn2c(Cl)c(/C=N/NC(=O)c3cc4ccccc4cc3O)sc2=O)c1 | 35µM* | 10µM* | -73* | 79µM* | u | 25µM*
SMILES | L3MBTL1 block | G9a block | PI5P4Ka inh | JMJD2A Tudor | HP1b binding inh | BAZ2B block
CCc1cccc(C)c1NC(=S)NCC1CCN(c2ccc(OC)cc2)C1 (centres undefined) | x | 10µM* | 1 | 45µM* | 22µM* | 28µM*
COc1ccc(/C=N/N2CCN(c3ccccc3OC)CC2)cc1OC | -5% | 45µM* | x | u | -11% | u
Cn1c(=O)oc2cc(S(=O)(=O)NC(Cc3ccccc3)C(=O)Nc3ccc(F)cc3)ccc21 (centres undefined) | x | 2%[59 µM] | x | -12% | 19% | -20%
O=S(=O)(CCOc1ccccc1)N1CCOCC1 | 5% | 79µM* | 3 | 4% | 16% | 6%
CC(=O)N(CC(=O)Nc1nn(-c2ccccc2)nc1C(N)=O)Cc1ccccc1 | 8% | -5%[59 µM] | x | -2% | 33% | 2%
CC(=O)Nc1nnc(-c2ccccn2)o1 | 3% | 28µM* | -1 | u | 16% | u
C=CCn1c(O)c(N=Nc2ccccc2O)c2ccccc21 | -14% | -15%[2.33 µM] | 22 | u | 6% | u
N#Cc1c(C#N)c(SSc2c(C#N)c(C#N)c(N)n2-c2ccccc2)n(-c2ccccc2)c1N | x | x | -81* | 0.79µM* | u | x
Cc1ccc(C)c(NC(=O)C2C3C=CC(O3)C2C(=O)O)c1 (centres undefined) | 2% | 45µM* | -3 | -22% | 35% | -12%
CCCCC1NC(C(=O)O)CS1 (centres undefined) | 14% | 5µM* | 16 | 32µM* | u | 50µM*
Cc1ccc(N=Nc2[nH]c3ccccc3c2O)cc1 | -10% | 14µM* | 0 | u | 32% | 56µM*
O=C(CSc1oc(-c2ccc(F)cc2)nc1S(=O)(=O)c1ccc(F)cc1)NCC1CCCO1 (centres undefined) | -3% | u | 2 | -17% | 8% | 8%
Oc1cc2c(cc1O)C(c1ccccc1)CNCC2 (centres undefined) | x | 6.7µM* | 1 | 32µM* | u | x
CCOC(=O)/C(=N\Nc1ccc(Cl)cc1)Sc1nnc(-c2ccc(OC)cc2)n1C | 5% | 10µM* | -2 | -23% | 35% | u
CN(C)C(=O)n1nnnc1Cc1ccc(-c2ccccc2)cc1 | x | 35%[59 µM] | x | x | x | x
O=S(=O)(c1ccccc1)c1nnn2c1nc(NCc1ccccc1)c1sccc12 | x | -8%[59 µM] | x | -10% | 29% | -18%
COc1ccc2nc(SCC(=O)c3c(N)n(C4CC4)c(=O)[nH]c3=O)[nH]c2c1 | -1% | 7.1µM* | 1 | -6% | 49% | 8%
CC1CCCN(c2nc(N(C)c3ccccc3)nc(N)c2[N+](=O)[O-])C1 (centres undefined) | -5% | 32µM* | 12 | u | u | u
Cc1cccc(C)c1NC(=S)/N=C/N(C)C | 6% | -12%[59 µM] | -15 | 14µM* | -22% | -7%
